Laboratory results: PubChem BioAssay (NCATS)
Records with an inconclusive call do not appear. Values without a mark were called inactive. Active and inactive are the calls of the source. Calls follow the shape of the dose curve; as a rule, active = well fitted inhibition curve with a large enough effect; inconclusive = small, poorly fitted or top-dose-only effect; inactive = flat fitted curve, though single readings scatter.

Tested on: HEK293
Assay: Cytotoxic Profiling of Annotated Libraries Using Quantitative High-Throughput Screening (AID 1296008); also: nearly all actives have a fitted effect of over 60% in size
Conditions: Five cell lines viability, CellTiter-Glo ATP luminescence, 48-72 h; max response: stronger effect = lower value
Summary of the method: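 Cells exposed to compounds for 48 or 72 hr at 37 degrees Celsius. Viability read as ATP-coupled luminescence with CellTiter-Glo after 10 min at room temperature.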
% is scaled to controls: 0 for no effect and ±100 for the full control effect; potency is read from the fitted curve at half-maximal effect.

Row | SMILES | Potency | max response [%] | outcome
1 | O=C(c1ccc(/C=C/c2n[nH]c3ccccc23)cc1)N1CCNCC1 | 20.6 µM (active) | – | –
2 | Cc1cccc(C)c1OCc1cc(C(=O)N2CCC(c3ccncc3)CC2)no1 | 6.51 µM (active) | – | –
3 | Cc1cc(-c2cc(O)ccc2Cl)cc2nnc(Nc3ccc(OCCN4CCCC4)cc3)nc12 | 3.26 µM (active) | – | –
4 | c1cn2cc(-c3ccc4cn[nH]c4c3)nc(Nc3ccc(N4CCOCC4)cc3)c2n1 | 18.4 µM (active) | – | –
5 | CC(C)[C@@](C)(O)[C@@H]1CN(c2nc(-c3[nH]nc4ncccc34)c(F)cc2Cl)CCN1 | 13 µM (active) | – | –
6 | Cc1c[nH]c2nccc(Oc3c(F)cc(Nc4cc(Cl)nc(N)n4)cc3F)c12 | 5.8 µM (active) | – | –
7 | Cc1cc(Nc2ccc(NC(=O)c3ccc(Nc4ccnc5ccccc45)cc3)cc2)nc(N)n1 | 3.26 µM (active) | – | –
8 | C=CC(C)(C)c1[nH]c2cc3c(cc2c1CC1NC(=O)C2=CCCN2C1=O)C=CC(C)(C)O3 (configuration not stated) | – | -27.4 | –
9 | COc1cc2occc2c(O[C@@H]2O[C@H](CO)[C@@H](O)[C@H](O)[C@H]2O)c1CCC(=O)O | – | – | inactive
10 | COc1ncc(Nc2ncc([C@H](C)N3CCN(S(C)(=O)=O)CC3)cc2-c2nc(C)nc(N)n2)cc1F | 0.517 µM (active) | – | –
11 | C=CC(=O)N1CCN(C(=O)CNc2cc(I)c(Cl)cc2O)CC1 | 13 µM (active) | – | –
12 | Cc1cccc2c1NC(=O)C2(c1ccc(O)cc1)c1ccc(O)cc1 | – | -20.9 | –
13 | O=C1NC(=O)C(c2cn(-c3ccccc3)nc2-c2ccc(F)cc2)N1 (configuration not stated) | – | -6.53 | –
14 | Nc1nc(Nc2ccc(S(N)(=O)=O)cc2)n(C(=S)Nc2c(F)cccc2F)n1 | 8.2 µM (active) | – | –
15 | COc1ccc(C(=O)C2CCN(CC(=O)N(Cc3nc4c(c(=O)[nH]3)COCC4)CC3CC3)CC2)cc1 | – | -4.04 | –
16 | CC(O)/C=C/C1C(C)C(O[C@@H]2O[C@H](CO)[C@@H](O)[C@H](O)[C@H]2O)C(O)CC1(C)C (some centres not stated) | – | -16.1 | –
17 | CN(C)CCCCC(=O)Nc1ccc(NC(=S)NC(=O)c2ccc(C(C)(C)C)cc2)cc1 | 6.51 µM (active) | – | –
